Where “and” joins values, the source holds several entries; their conditions need not be identical. Identical values can stand only once. Inconclusive results are not listed. A structure can be active in one record and inactive in another. Calls of active or inactive are those of the source. The calls were made as follows, unless noted: active = hit-call score of the fitted dose curve at least 0.9, where 1 is the maximum; inactive = score below 0.9.
How the values were obtained:
[1] = BSK_3C_VCAM1: BioMAP Diversity Plus: 3C Assay for Vascular cell adhesion molecule 1 (VCAM1) Biomarker Activity (AID 2282999); settings: BioMAP 3C HUVEC, VCAM1 ELISA, cytokine-stimulated; actives raise or lower the signal
How it was run: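 Human umbilical vein endothelial cells (3C system), biomarker read by ELISA 24 h after dosing; bidirectional fit against DMSO baseline. Cytotoxicity tracked by SRB total-protein staining in parallel cultures at biomarker time.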

[2] = BSK_4H_Eotaxin3: BioMAP Diversity Plus: 4H Assay for Eotaxin 3 Biomarker Activity (AID 2283000); settings: primary human endothelial cells (HUVEC); actives raise or lower the signal
How it was run: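 HUVEC, 24 h post-dose, ELISA for Eotaxin-3/CCL26. Gain or loss of signal fitted bidirectionally vs DMSO baseline.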

[3] = target: human Peroxisome Proliferator-activated Receptor alpha (PPARa), PPARA (gene 5465) (UniProt Q07869); assay: ATG_PPARa_TRANS: Attagene TRANS-FACTORIAL HepG2 Assay for human Peroxisome Proliferator-activated Receptor alpha (PPARa) (AID 2283001; active = hit-call score of the fitted dose curve at least 0.9, where 1 is the maximum;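 as to AC50: potency for gain of reporter signal over DMSO so agonist or activator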)
How it was run: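 HepG2 cells transiently transfected with multiplexed GAL4-UAS reporters driven by exogenous chimeric NR-Gal4 proteins; reporter mRNA measured after 24 h dosing. Read-out by RT-PCR, 6-FAM labelling, HpaI digestion and capillary electrophoresis; gain of signal versus DMSO.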

[4] = read-out: Intercellular Adhesion Molecule 1 (ICAM1), ICAM1 (gene 3383); assay: BSK_3C_ICAM1: BioMAP Diversity Plus: 3C Assay for Intercellular Adhesion Molecule 1 (ICAM1) Biomarker Activity (AID 2283003); settings: primary human endothelial cells (HUVEC); actives raise or lower the signal
How it was run: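 HUVEC primary cells stimulated under 3C conditions; ICAM1 measured by ELISA 24 h after compound dosing. Curves fitted bidirectionally against the DMSO baseline. Overt cytotoxicity checked by SRB staining of parallel cultures.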

[5] = target: human Retinoic Acid Receptor beta (RARb), RARB (gene 5915) (UniProt P10826); assay: ATG_RARb_TRANS: Attagene TRANS-FACTORIAL HepG2 Assay for human Retinoic Acid Receptor beta (AID 2283004; active = hit-call score of the fitted dose curve at least 0.9, where 1 is the maximum)
How it was run: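 HepG2 cells transiently transfected with multiplexed GAL4-UAS reporter units expressing chimeric NR–Gal4 fusions; 24 h compound exposure. Reporter mRNA quantified by RT-PCR, 6-FAM labelling, HpaI digestion and capillary electrophoresis; gain-of-signal fitted against DMSO baseline.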

[6] = target: Retinoic acid receptor alpha (Homo sapiens) (UniProt P10276); assay: ATG_RARa_TRANS: Attagene TRANS-FACTORIAL HepG2 Assay for human Retinoic Acid Receptor alpha (RARa) (AID 2283005; active = hit-call score of the fitted dose curve at least 0.9, where 1 is the maximum)
How it was run: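 HepG2 transiently transfected with multiplex GAL4-UAS reporter units including a human RARa–GAL4 chimera; 24 h compound exposure. Reporter mRNA quantified by RT-PCR, 6-FAM labeling and capillary electrophoresis; gain of signal versus DMSO.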

[7] = BSK_3C_Proliferation: Cell Proliferation Assessment in the BioMAP Diversity Plus: 3C Assay (AID 2283006); settings: primary human endothelial cells (HUVEC);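 as to AC50: potency may reflect either rise or fall in cell number versus DMSO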
How it was run: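 Subconfluent HUVEC (3C system) cultured with chemical; relative cell number read at 48 h by sulforhodamine B total-protein staining (0.1% SRB after 10% TCA fixation, 560 nm). Bidirectional fit relative to DMSO.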

[8] = target: Nuclear receptor subfamily 1 group I member 2 (Homo sapiens) (UniProt O75469); assay: ATG_PXR_TRANS: Attagene TRANS-FACTORIAL HepG2 Assay for human Pregnane X Receptor (PXR) (AID 2283008; active = hit-call score of the fitted dose curve at least 0.9, where 1 is the maximum)
How it was run: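 Measures mRNA induction of a GAL4-UAS-driven reporter in human HepG2 cells transiently expressing PXR fused to Gal4, following 24 h treatment. DMSO served as negative control and baseline.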

[9] = target: human RAR-related Orphan Receptor beta (RORb), RORB (gene 6096) (UniProt Q92753); assay: ATG_RORb_TRANS: Attagene TRANS-FACTORIAL HepG2 Assay for human RAR-related Orphan Receptor beta (RORb) (AID 2283010; active = hit-call score of the fitted dose curve at least 0.9, where 1 is the maximum)
How it was run: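 HepG2 cells transiently transfected with GAL4-UAS reporter units expressing chimeric NR-Gal4 protein; reporter mRNA measured 24 h after dosing by RT-PCR, 6-FAM labelling and capillary electrophoresis. Gain-of-signal fitted relative to DMSO baseline.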

[10] = target: Retinoic acid receptor RXR-alpha (Homo sapiens) (UniProt P19793); assay: ATG_RXRa_TRANS: Attagene TRANS-FACTORIAL HepG2 Assay for human Retinoid X Receptor alpha (RXRa) (AID 2283012; active = hit-call score of the fitted dose curve at least 0.9, where 1 is the maximum)
How it was run: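 HepG2 cells transiently transfected with GAL4-UAS reporter units and chimeric RXRa-Gal4 protein, treated 24 h. Reporter mRNA measured by RT-PCR, fluorescent labelling, HpaI digestion and capillary electrophoresis. Induction fitted against DMSO.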

[11] = target: human Retinoid X Receptor beta (RXRb), RXRB (gene 6257) (UniProt P28702); assay: ATG_RXRb_TRANS: Attagene TRANS-FACTORIAL HepG2 Assay for human Retinoid X Receptor beta (RXRb) (AID 2283013; active = hit-call score of the fitted dose curve at least 0.9, where 1 is the maximum)
How it was run: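 HepG2 cells were transiently transfected with multiplexed GAL4-UAS reporters and a chimeric RXRb-Gal4 construct, then exposed for 24 h. Reporter mRNA was quantified by RT-PCR, FAM labeling, HpaI digestion and capillary electrophoresis; gain of signal was scored against DMSO.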

[12] = target: human Thyroid Receptor alpha (THRa1), THRA (gene 7067) (UniProt P10827); assay: ATG_THRa1_TRANS: Attagene TRANS-FACTORIAL HepG2 Assay for human Thyroid Receptor alpha (THRa1) (AID 2283014; active = hit-call score of the fitted dose curve at least 0.9, where 1 is the maximum)
How it was run: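 HepG2 cells transiently transfected with multiplexed GAL4-UAS reporter units for exogenous chimeric THRa1-Gal4; reporter mRNA measured 24 h after dosing by RT-PCR, 6-FAM labelling, HpaI digestion and capillary electrophoresis. Gain-of-signal fitted versus DMSO baseline.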

[13] = read-out: E-selectin (Homo sapiens) (UniProt P16581); assay: BSK_3C_Eselectin: BioMAP Diversity Plus: 3C Assay for Eselectin Biomarker Activity (AID 2283015); settings: primary human endothelial cells (HUVEC); actives raise or lower the signal
How it was run: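 Primary human umbilical vein endothelial cells (3C system) were dosed with chemical and cell-surface E-selectin measured by ELISA 24 h later. Bidirectional curve fitting used DMSO as negative control and baseline.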

[14] = read-out: Interleukin-1 alpha (IL1a), IL1A (gene 3552); assay: BSK_BE3C_IL1a: BioMAP Diversity Plus: BE3C Assay for Interleukin-1 alpha (IL1a) Biomarker Activity (AID 2283016); settings: primary human bronchial epithelial cells; actives raise or lower the signal
How it was run: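 Human primary bronchial epithelial cells, 24 h chemical exposure; IL-1a quantified by ELISA, fitted bidirectionally against DMSO. Cytotoxicity assessed in parallel by SRB total-protein staining at the time of measurement.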

[15] = read-out: Monocyte Chemoattractant Protein-1 (MCP1), CCL2 (gene 6347); assay: BSK_3C_MCP1: BioMAP Diversity Plus: 3C Assay for Monocyte Chemoattractant Protein-1 (MCP1) Biomarker Activity (AID 2283017); settings: primary human endothelial cells (HUVEC); actives raise or lower the signal
How it was run: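 Primary human umbilical vein endothelial cells (3C system) were exposed to test chemical for 24 h, after which MCP-1 was quantified by ELISA. Activity was fitted bidirectionally against DMSO as negative control and baseline.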

[16] = read-out: Monocyte Chemoattractant Protein-1 (MCP1), CCL2 (gene 6347); assay: BSK_4H_MCP1: BioMAP Diversity Plus: 4H Assay for Monocyte Chemoattractant Protein-1 (MCP1) Biomarker Activity (AID 2283018); settings: primary human endothelial cells (HUVEC); actives raise or lower the signal
How it was run: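 Human umbilical vein endothelial cells (4H system) exposed to chemicals for 24 h in 96-well format. MCP-1 measured by ELISA; bidirectional fitting against DMSO, with SRB total-protein staining in parallel cultures for cytotoxicity.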

[17] = target: human Peroxisome Proliferator-activated Receptor delta (PPARd), PPARD (gene 5467) (UniProt Q03181); assay: ATG_PPARd_TRANS: Attagene TRANS-FACTORIAL HepG2 Assay for human Peroxisome Proliferator-activated Receptor delta (PPARd) (AID 2283002; active = hit-call score of the fitted dose curve at least 0.9, where 1 is the maximum)
How it was run: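 HepG2 cells transiently transfected with GAL4-UAS multiplexed reporter units driven by exogenous chimeric NR-GAL4 proteins; 24 h compound exposure. Reporter mRNA measured by RT-PCR, 6-FAM primer extension, HpaI digestion and capillary electrophoresis; gain of signal fitted relative to DMSO.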

[18] = target: Peroxisome proliferator-activated receptor gamma (Homo sapiens) (UniProt P37231); assay: ATG_PPARg_TRANS: Attagene TRANS-FACTORIAL HepG2 Assay for human Peroxisome Proliferator-activated Receptor-gamma (PPARg) (AID 2283007; active = hit-call score of the fitted dose curve at least 0.9, where 1 is the maximum)
How it was run: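 After 24 h of chemical exposure, transfected HepG2 cells carrying PPARγ-Gal4 chimera reporter constructs are lysed for RNA. Reporter transcripts are measured by RT-PCR and capillary electrophoresis with fluorescent labelling, and gain of signal is fitted versus DMSO.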

[19] = target: human Retinoic Acid Receptor gamma (RARg), RARG (gene 5916) (UniProt P13631); assay: ATG_RARg_TRANS: Attagene TRANS-FACTORIAL HepG2 Assay for human Retinoic Acid Receptor gamma (RARg) (AID 2283009; active = hit-call score of the fitted dose curve at least 0.9, where 1 is the maximum;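 as to AC50: AC50 is for reporter induction above DMSO meaning RARg activation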)
How it was run: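 HepG2 transiently transfected with GAL4-UAS reporter units and chimeric NR-Gal4 constructs; 24 h compound exposure. Reporter mRNA quantified by RT-PCR, FAM labeling, HpaI digestion and capillary electrophoresis; gain-of-signal versus DMSO.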

[20] = target: human RAR-related Orphan Receptor gamma (RORg), RORC (gene 6097) (UniProt P51449); assay: ATG_RORg_TRANS: Attagene TRANS-FACTORIAL HepG2 Assay for human RAR-related Orphan Receptor gamma (RORg) (AID 2283011; active = hit-call score of the fitted dose curve at least 0.9, where 1 is the maximum)
How it was run: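 Readout: reporter transcript induction (RT-PCR, fluorescent primer extension, capillary electrophoresis) after 24 h compound exposure of transiently transfected HepG2 cells carrying a RORg-Gal4 chimera and GAL4-UAS reporters; DMSO served as baseline, with increasing signal fitted.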

Measured: AC50

Chain of Nuclear receptor subfamily 1 group I member 2 (Homo sapiens) (O75469 whole entry, looked up, the tested form may be a part): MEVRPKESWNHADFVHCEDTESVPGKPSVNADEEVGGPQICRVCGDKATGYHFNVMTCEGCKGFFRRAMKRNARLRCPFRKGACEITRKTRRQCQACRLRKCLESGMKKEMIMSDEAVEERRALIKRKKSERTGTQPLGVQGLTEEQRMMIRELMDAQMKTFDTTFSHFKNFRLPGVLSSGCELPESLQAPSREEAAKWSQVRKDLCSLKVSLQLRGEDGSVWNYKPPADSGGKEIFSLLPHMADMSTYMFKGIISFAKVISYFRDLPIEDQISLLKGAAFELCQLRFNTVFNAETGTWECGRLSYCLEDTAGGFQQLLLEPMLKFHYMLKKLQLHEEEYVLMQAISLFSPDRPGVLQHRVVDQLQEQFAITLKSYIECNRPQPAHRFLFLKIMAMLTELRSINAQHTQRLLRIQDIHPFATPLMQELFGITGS
Chain of human Peroxisome Proliferator-activated Receptor alpha (PPARa), PPARA (gene 5465) (Q07869 whole entry, looked up, the tested form may be a part): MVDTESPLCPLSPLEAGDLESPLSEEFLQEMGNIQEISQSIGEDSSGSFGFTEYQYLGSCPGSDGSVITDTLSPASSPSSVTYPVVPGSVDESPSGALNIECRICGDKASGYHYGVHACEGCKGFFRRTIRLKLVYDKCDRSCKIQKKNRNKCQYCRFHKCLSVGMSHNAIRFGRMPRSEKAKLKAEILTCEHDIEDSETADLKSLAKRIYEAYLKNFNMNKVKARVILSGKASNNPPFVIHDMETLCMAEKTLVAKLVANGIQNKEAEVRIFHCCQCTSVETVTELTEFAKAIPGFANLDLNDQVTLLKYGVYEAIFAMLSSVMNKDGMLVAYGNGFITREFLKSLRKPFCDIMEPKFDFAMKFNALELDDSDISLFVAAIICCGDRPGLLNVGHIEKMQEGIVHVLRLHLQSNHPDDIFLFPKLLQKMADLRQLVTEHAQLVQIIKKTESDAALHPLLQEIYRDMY
Chain of human Thyroid Receptor alpha (THRa1), THRA (gene 7067) (P10827 whole entry, looked up, the tested form may be a part): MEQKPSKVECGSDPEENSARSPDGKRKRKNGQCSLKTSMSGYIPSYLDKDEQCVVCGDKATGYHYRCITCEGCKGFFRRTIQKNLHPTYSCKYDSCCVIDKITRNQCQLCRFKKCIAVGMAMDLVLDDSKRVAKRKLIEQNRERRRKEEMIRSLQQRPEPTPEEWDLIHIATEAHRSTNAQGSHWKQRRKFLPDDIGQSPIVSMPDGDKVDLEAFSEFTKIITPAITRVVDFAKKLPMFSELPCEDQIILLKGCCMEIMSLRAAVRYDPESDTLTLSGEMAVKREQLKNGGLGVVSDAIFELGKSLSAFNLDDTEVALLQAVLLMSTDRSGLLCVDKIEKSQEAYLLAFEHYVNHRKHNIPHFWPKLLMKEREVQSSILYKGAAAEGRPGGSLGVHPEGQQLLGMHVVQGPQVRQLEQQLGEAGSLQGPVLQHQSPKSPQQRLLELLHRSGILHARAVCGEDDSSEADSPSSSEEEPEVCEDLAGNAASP
Chain of human Retinoid X Receptor beta (RXRb), RXRB (gene 6257) (P28702 whole entry, looked up, the tested form may be a part): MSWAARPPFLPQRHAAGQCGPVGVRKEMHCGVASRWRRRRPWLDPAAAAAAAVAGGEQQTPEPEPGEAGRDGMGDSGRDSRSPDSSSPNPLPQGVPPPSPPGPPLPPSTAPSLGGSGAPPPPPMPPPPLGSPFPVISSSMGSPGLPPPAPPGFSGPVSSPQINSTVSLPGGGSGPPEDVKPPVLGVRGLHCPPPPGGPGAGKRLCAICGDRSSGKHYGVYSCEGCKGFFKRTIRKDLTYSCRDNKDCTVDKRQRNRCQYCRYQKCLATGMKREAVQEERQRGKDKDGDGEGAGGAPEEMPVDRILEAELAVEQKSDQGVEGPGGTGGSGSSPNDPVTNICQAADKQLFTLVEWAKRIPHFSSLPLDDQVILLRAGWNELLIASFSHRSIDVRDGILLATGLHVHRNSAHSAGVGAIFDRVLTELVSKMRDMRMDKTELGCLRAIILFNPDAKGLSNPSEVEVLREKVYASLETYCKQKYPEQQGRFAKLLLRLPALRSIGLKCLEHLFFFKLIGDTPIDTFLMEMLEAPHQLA
Chain of Retinoic acid receptor alpha (Homo sapiens) (P10276 whole entry, looked up, the tested form may be a part): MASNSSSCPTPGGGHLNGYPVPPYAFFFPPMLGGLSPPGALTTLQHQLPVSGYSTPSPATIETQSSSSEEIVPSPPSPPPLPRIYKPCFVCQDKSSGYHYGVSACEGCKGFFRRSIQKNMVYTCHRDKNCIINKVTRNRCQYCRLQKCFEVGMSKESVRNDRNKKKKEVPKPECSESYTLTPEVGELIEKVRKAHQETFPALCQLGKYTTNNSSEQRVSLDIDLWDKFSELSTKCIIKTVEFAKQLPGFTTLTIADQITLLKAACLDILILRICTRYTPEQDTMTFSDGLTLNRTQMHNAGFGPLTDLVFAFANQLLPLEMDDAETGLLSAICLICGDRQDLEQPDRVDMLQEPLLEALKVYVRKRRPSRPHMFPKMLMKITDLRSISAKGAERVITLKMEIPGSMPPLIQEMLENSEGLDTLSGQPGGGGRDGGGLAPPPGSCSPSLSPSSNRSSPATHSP
Chain of Retinoic acid receptor RXR-alpha (Homo sapiens) (P19793 whole entry, looked up, the tested form may be a part): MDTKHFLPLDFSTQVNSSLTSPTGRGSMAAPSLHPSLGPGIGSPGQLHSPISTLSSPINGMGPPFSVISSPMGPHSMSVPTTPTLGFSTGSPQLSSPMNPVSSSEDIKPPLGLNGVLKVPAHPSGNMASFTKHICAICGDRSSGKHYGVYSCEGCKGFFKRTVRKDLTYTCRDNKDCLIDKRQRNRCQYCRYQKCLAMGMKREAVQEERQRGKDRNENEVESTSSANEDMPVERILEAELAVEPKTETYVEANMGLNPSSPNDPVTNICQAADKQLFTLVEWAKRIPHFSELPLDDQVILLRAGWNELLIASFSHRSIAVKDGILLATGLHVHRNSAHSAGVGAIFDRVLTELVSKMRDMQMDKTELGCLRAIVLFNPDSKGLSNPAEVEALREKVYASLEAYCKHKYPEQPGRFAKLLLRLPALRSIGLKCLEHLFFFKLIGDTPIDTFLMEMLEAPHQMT
Chain of human Retinoic Acid Receptor gamma (RARg), RARG (gene 5916) (P13631 whole entry, looked up, the tested form may be a part): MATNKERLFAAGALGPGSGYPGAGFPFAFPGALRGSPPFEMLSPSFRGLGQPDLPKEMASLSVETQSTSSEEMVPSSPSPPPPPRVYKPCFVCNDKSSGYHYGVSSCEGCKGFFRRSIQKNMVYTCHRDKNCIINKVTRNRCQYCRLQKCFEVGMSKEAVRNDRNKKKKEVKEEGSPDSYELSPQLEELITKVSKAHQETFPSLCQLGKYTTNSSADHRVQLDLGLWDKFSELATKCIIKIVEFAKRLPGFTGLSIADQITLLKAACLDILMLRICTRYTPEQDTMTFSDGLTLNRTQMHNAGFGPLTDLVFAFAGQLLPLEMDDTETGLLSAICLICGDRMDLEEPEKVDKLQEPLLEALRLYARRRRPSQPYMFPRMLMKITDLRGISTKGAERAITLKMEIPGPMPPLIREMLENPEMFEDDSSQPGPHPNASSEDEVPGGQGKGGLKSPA
Chain of human Peroxisome Proliferator-activated Receptor delta (PPARd), PPARD (gene 5467) (Q03181 whole entry, looked up, the tested form may be a part): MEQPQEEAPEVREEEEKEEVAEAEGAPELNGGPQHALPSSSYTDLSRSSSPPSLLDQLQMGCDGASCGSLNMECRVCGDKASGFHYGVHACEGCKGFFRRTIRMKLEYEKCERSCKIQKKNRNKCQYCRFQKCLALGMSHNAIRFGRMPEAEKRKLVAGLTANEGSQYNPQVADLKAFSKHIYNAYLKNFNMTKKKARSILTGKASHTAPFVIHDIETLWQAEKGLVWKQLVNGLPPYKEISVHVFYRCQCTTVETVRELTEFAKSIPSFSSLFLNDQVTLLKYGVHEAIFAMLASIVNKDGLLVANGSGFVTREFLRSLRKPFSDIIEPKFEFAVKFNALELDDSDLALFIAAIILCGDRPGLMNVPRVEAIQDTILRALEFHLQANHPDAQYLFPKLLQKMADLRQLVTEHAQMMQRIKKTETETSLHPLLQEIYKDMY
Chain of human Retinoic Acid Receptor beta (RARb), RARB (gene 5915) (P10826 whole entry, looked up, the tested form may be a part): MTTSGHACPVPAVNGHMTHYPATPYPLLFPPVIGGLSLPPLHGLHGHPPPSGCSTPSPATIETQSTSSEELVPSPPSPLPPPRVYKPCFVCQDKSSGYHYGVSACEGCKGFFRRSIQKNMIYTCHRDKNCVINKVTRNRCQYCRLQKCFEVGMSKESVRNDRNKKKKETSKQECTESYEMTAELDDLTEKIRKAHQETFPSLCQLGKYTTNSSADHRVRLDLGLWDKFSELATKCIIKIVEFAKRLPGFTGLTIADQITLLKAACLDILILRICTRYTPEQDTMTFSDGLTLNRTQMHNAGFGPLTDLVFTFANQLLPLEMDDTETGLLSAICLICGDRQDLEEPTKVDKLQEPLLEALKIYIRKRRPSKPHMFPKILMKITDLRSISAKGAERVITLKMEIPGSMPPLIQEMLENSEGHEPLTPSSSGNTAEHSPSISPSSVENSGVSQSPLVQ
Chain of E-selectin (Homo sapiens) (P16581 whole entry, looked up): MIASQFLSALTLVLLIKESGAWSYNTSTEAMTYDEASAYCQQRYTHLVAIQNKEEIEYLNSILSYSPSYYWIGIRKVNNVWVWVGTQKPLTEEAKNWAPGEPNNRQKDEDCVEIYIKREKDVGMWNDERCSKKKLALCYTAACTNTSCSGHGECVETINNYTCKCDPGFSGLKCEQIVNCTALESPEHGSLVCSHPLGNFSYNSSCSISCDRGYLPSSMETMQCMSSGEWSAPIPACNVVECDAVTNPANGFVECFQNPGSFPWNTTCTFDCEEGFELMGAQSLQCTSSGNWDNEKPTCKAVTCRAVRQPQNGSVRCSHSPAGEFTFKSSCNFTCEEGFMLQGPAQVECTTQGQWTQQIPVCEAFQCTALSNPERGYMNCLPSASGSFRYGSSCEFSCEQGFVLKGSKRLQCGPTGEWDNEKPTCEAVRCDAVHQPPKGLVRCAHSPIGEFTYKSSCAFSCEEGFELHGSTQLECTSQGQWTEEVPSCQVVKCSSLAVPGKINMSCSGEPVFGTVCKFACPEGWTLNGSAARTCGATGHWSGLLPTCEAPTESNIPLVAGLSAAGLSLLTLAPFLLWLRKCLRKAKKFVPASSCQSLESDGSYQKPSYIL

O=C(O)C(Cl)(Cl)Cl
not listed: [17] | [18] | [19] | [20]
inactive: all other assays above

C=CC(=O)OCCCCCC(C)C
not listed: [5] | [6] | [9] | [12] | [19] | [20]
inactive: all other assays above

CCCCCCCCc1ccc(O)cc1
active: [1] 31.9 µM | [2] 33.5 µM | [3] 24.8 µM | [4] 35.6 µM | [7] 8.43 µM | [8] 7.55 µM | [19] 33.5 µM | [11] 24.5 µM | [12] 43.7 µM | [13] 31.7 µM | [14] 32.6 µM | [15] 34.1 µM | [16] 20.1 µM
inactive: [3] | [17] | [5] | [6] | [8] | [19] | [20] | [10] | [12]

COP(=S)(OC)Oc1cc(Cl)c(Cl)cc1Cl
active: [2] 20 µM | [3] 100 µM | [7] 20 µM | [11] 68.2 µM
not listed: [6] | [8] | [9] | [18] | [20]
inactive: all other assays above

CC(C)CCCCCCOC(=O)c1ccccc1C(=O)OCCCCCCC(C)C
active: [8] 1.84 µM
not listed: [5] | [6] | [10] | [11] | [12] | [18] | [19] | [20]
inactive: all other assays above

CC(=O)[O][Hg][c]1ccccc1
active: [1] 2.36 µM | [2] 1.78 µM | [4] 2.69 µM | [7] 1.18 µM | [11] 14.8 µM | [13] 3.04 µM | [14] 2.57 µM | [15] 0.964 µM | [16] 1.03 µM
inactive: [3] | [17] | [6] | [8] | [12]

Reference: PubChem BioAssay (EPA / NIEHS)
